Data: paper PMC4336329 (PLoS ONE, 2015)
Hit rate of the full screen: of about 310,000 compounds, about 14,000 (4.5%) showed an effect of 50% or more. Effects have a minus sign here. What follows is part of a selection rich in strong results, with near analogues and random picks from the rest.

target: human ether-à-go-go-related gene (hERG) potassium channel (human, UniProt Q12809); assay: primary screen, population patch clamp on CHO cells stably expressing hERG; higher = less effect of the substance
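Further: peak tail current of the secondary pulse compared with the same well before compound.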

human ether-à-go-go-related gene (hERG) potassium channel, sequence (Q12809 whole entry, looked up): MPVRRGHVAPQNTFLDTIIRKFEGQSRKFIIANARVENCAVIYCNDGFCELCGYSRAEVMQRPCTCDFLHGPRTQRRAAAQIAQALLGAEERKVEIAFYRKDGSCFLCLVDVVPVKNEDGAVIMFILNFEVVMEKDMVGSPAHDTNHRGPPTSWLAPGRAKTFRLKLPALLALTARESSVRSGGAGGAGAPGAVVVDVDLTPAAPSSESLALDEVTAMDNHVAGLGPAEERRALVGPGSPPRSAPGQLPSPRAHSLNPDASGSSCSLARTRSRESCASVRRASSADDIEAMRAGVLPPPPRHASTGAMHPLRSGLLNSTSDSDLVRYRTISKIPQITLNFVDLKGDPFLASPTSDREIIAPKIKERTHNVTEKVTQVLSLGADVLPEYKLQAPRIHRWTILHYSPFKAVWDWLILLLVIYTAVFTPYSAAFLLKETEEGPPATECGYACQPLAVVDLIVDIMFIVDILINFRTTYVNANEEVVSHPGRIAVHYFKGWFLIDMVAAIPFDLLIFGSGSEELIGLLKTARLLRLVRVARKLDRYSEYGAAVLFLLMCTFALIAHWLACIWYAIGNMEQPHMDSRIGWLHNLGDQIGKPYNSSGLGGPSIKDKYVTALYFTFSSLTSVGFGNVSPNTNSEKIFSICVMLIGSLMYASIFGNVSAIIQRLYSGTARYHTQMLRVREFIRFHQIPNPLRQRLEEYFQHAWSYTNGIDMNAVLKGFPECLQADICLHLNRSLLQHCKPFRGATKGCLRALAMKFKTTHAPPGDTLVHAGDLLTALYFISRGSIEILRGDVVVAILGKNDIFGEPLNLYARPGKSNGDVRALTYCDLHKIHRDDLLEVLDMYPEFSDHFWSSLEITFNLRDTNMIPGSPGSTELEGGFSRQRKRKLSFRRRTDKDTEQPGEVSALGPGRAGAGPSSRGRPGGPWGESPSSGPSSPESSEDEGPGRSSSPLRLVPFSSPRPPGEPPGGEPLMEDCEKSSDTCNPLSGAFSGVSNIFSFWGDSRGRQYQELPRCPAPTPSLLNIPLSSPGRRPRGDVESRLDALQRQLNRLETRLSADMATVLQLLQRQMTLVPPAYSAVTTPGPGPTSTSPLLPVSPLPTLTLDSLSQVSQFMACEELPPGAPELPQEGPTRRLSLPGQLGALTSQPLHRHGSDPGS

| Compound | hERG current change (%, negative = inhibition) at 10uM [%] |
| --- | --- |
| CC(C)(C)c1ccccc1OCC(=O)NCCC(=O)O | -7.3 |
| CCCn1c(NC(=O)c2cccc(C)c2C)nc2ccccc21 | -26.7 |
| CN1C(=O)c2cccc(NCCCCCCN3C(=O)c4ccccc4C3=O)c2C1=O | 5.41 |
| CC1CCN(C(=O)CN2C(=O)c3cccc4cccc(c34)C2=O)CC1 | 2.37 |
| CCCOc1ccc(N2C(=O)CC(NCCNc3ccc(S(=O)(=O)CC)cc3)C2=O)cc1 (stereo not drawn) | -59.9 |
| CN(CC(=O)Nc1cccc(F)c1)C(=O)c1ccc(N2CCCCCC2)c([N+](=O)[O-])c1 | 17.9 |
| CCCCNC(C(=O)Nc1cccc(S(=O)(=O)N2CCOCC2)c1)c1ccccc1 (stereo not drawn) | -50.7 |
| Clc1ccc(CN2CCN(c3ncccn3)CC2)cc1 | -4.03 |
| N#CCOC(=O)c1c2c(nc3ccccc13)CCC2 | -23.1 |
| Cn1c(CN2CCN(C(=O)COc3ccccc3)CC2)nc2cc([N+](=O)[O-])ccc21 | -55.2 |
| CCOC(=O)Cc1csc(NC(=O)Cc2ccc(C)cc2)n1 | -18 |
| O=C(c1ccc(F)cc1)N1CCCC(C(=O)N2CCCCC2)C1 (stereo not drawn) | 16.5 |
| Cc1cccc(Cl)c1NC(=O)N1CCCN(c2nc3ccc(Cl)cc3s2)CC1 | -20.6 |
| O=C(CNS(=O)(=O)c1ccccc1)NCC(=O)OCc1ccc(Cl)cc1 | 13.7 |
| CC(=O)c1ccc(N(C(=O)Cn2nnc3ccccc32)C(C(=O)NCc2ccccc2)c2ccccn2)cc1 (stereo not drawn) | -73.2 |
| COc1cc(C(=O)NC(=S)Nc2ccc3c(c2)OCO3)cc(OC)c1OC | 12.1 |
| CC(C)NC(=O)C(=O)NCCCN1CCOCC1 | 25.1 |
| COc1cccc(C2=CC(c3ccc(N(C)C)cc3)n3ncnc3N2)c1 (stereo not drawn) | -1.72 |
| Cl.O=C(COc1ccc(Cl)cc1)N1CCN(Cc2ccc3c(c2)OCO3)CC1 | -48.2 |
| COc1cc(NC(=O)NCC2CCN(Cc3ccccc3Cl)CC2)cc(OC)c1OC | 3.03 |
| CCCCC(=O)OCC(=O)Nc1ccc(C)c(F)c1 | 14.6 |

| Compound | hERG current change (%, negative = inhibition) at 10uM [%] |
| --- | --- |
| Cc1ccc(NC(=O)CN2CCC(C(=O)c3ccc(F)cc3)CC2)cc1 | -72.5 |
| CSc1nc(C)c2c(n1)N(c1ccc(F)cc1)CC2 | 19.8 |
| COc1ccc(NC(=S)N2CCC(NC(=O)c3ccco3)CC2)cc1 | -6.59 |
| N#Cc1ccccc1Sc1ccccc1C(=O)Nc1ccc2ccccc2c1 | 15.8 |
| CCOc1ccc(N(CC(=O)NCc2ccc(C)cc2)S(=O)(=O)c2c(C)[nH]c(=O)[nH]c2=O)cc1 | 6.73 |
| Cc1ccc(C(=O)C2=C(O)C(=O)N(Cc3cccnc3)C2c2cccc([N+](=O)[O-])c2)o1 (stereo not drawn) | -9.76 |
| Cn1c(SCC(=O)N2CCCCC2)nc2cccnc21 | 22.2 |
| COc1cc2c(cc1OC)C(c1cc3cc4c(cc3[nH]c1=O)OCO4)N(C(=O)C(C)C)CC2 (stereo not drawn) | -4.79 |
| CC(=O)c1ccc(N2CCN(C(=O)c3cc4c(-c5ccccc5F)nn(C)c4s3)CC2)cc1 | -20.7 |
| CC(=O)COc1ccc2c(-c3cccc([N+](=O)[O-])c3)cc(=O)oc2c1 | -25.9 |
| Cc1ccc(S(=O)(=O)N2c3ccccc3CC2C)cc1 (stereo not drawn) | 13.4 |
| CCN(CC)S(=O)(=O)c1cc(-c2nnc(-c3ccc(Br)cc3)o2)ccc1Br | 12.7 |
| O=C(O)CCCCCn1c(SCC(=O)c2ccc(O)c(O)c2)nc2ccsc2c1=O | 32.2 |
| O=c1[nH]nc(Cc2ccc3ccccc3n2)c2ccccc12 | 1.36 |
| CC(C)(C)NCc1cc(Br)ccc1OC1CCCC1.Cl | -53.8 |
| O=C(CSc1nnc(Cc2cccs2)n1Cc1ccco1)Nc1cccc(Cl)c1 | -13.9 |
| CN(C)CCOC(=O)C12CC3(C)CC(C)(CC(C)(C3)C1)C2.Cl | -7.13 |
| O=C(NCCN1CCOCC1)c1cccc(S(=O)(=O)N2CCCCCC2)c1 | 7.38 |
| O=C(NCc1ccc(C(F)(F)F)cc1)C1CC(c2ccccc2[N+](=O)[O-])=NO1 (stereo not drawn) | -46.1 |
| COc1cc(Cl)ccc1NC(=S)N(CCN(C)C)C(C)c1ccncc1 (stereo not drawn) | -39.2 |
| O=C(CSc1nc(=O)n(CCCN2CCOCC2)c2c1CCC2)Nc1cccc(F)c1 | -37.4 |
